# PfHsp90 yeast 2: inhibits growth of yeast expressing Plasmodium falciparum Hsp90 | S. cerevisiae expressing PfHsp90, BacTiter-Glo ATP, 48 h; yeast lacking PDR1 and PDR3 efflux regulators | inhibition, % at 9.4 µM | hit rate 0.32% among 310,000 | AID 504621;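 active = every replicate shows inhibition above about 80%, whatever the replicate mean, limit read from the data; inconclusive = mean inhibition reaches the set limit but some replicate falls short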
# tim10-1 inh: tim10-1 yeast growth inhibition | S. cerevisiae tim10-1 ts strain growth, BacTiter-Glo, 24 h | inhibition, % at 20 µM | hit rate 2.2% among 330,000;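 active = inhibition of at least 40%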;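 note: mutant grown at 25 °C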
# tim23-1 inh: growth inhibitors of tim23-1 mutant yeast; AID 463212; inhibition, % at 20 µM; hit rate 1.3% among 330,000; S. cerevisiae tim23-1 growth, BacTiter-Glo luminescence, 24 h;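 active = growth inhibition of the mutant yeast at or above 50%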;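 note: temperature-sensitive mutant grown at 25 °C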
# SKKanGAS inh: inhibitors of SKKanGAS S. pyogenes growth in kanamycin (SK-promoter or general growth effect); BacTiter-Glo, 6 h; inhibition, % at 7.5 µM; hit rate 1.3% among 300,000; AID 1662;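 active = mean replicate score, as percent of positive control median, at least 50; inconclusive = mean below 50 but one replicate at or above 50; inactive = mean and every replicate below 50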;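 note: strain carries kanamycin resistance gene driven by streptokinase promoter and grows in 40 µg/ml kanamycin; loss of luminescence reflects streptokinase promoter inhibition or plain growth inhibition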
# TIM10 inh: inhibits growth of TIM10 yeast strain. S. cerevisiae TIM10 strain growth, BacTiter-Glo luminescence, 24 h. inhibition, % at 10 µM. hit rate 1.4% among 330,000;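 active = inhibition of 40% or more at the single tested concentration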;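 note: wild-type TIM10 isogenic control strain grown at permissive 25 °C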
# tim23-1 confirm: tim23-1 yeast growth inhibition, confirmed | shares compounds with tim23-1 inh | S. cerevisiae tim23-1 growth, BacTiter-Glo luminescence, 24 h | inhibition, % at 20 µM | hit rate 83% among 4,400;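 active = inhibition above about 39% in either of two replicate wells at 20 µM, limit read from the data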;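 note: temperature-sensitive tim23-1 mutant grown at 25 °C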
# Hits are given with their value; . = inactive; ? = inconclusive; / = no result shown. An excerpt weighted towards active compounds, which were near 4.4% of everything screened.
SMILES,PfHsp90 yeast 2,tim10-1 inh,tim23-1 inh,SKKanGAS inh,TIM10 inh,tim23-1 confirm
COCCN(C(=O)c1ccc(N2C(=O)c3ccccc3C2=O)cc1)c1c(N)n(CC(C)C)c(=O)[nH]c1=O,.,.,60,/,.,51
COc1ccc(CCNC(=S)Nc2ccc(C(C)C)cc2)cc1,.,.,50.8,.,.,.
Cc1ccc(S(=O)(=O)NCc2cccnc2)cc1C(=O)NC1CCCCC1,/,.,.,.,.,/
O=C(COc1ccc(Br)cc1)NC(=S)Nc1ccccc1N1CCOCC1,.,.,.,.,.,/
Cn1c(=O)c(C(=O)NCc2ccccc2)c(O)c2ccccc21,.,.,53.7,.,.,.
CCCCN(C(=O)c1ccc(C)cc1)c1c(N)n(CCC)c(=O)[nH]c1=O,.,.,53,.,.,54
Cc1cc(/C=N/NC(N)=S)c(C)n1-c1ccc(Cl)c(Cl)c1,.,.,.,.,.,/
COc1ccc(NC(=O)COc2ccccc2Cc2ccccc2)cc1S(=O)(=O)N1CCOCC1,/,.,.,/,.,/
CCn1c(SCC(=O)Nc2oc(C)c3c(C)n[nH]c(=O)c23)nc2sc(C)c(C)c2c1=O,.,.,55.3,.,.,.
O=C(Nc1cccc(Cl)c1)ON=C1c2ccccc2-c2ccccc21,.,.,61.8,.,.,45.8
CCCCC[C@@H]1C=C(C(=O)O)[C@H](c2ccc(Cl)c(Cl)c2)N1S(=O)(=O)c1ccc(C)cc1,.,.,.,/,.,/
CCOc1ccc(C(Nc2cccnc2)c2cc(Cl)c3cccnc3c2O)cc1 (stereo unspecified),106,.,56,/,.,69
Cc1ccc(SCCC(=O)N/N=C/c2cccnc2)cc1,.,.,.,/,.,/
Cc1cccc(N2C(=O)/C(=C\c3ccc(C(=O)O)cc3)c3ccccc3C2=O)c1,/,.,56,.,.,.
Fc1ccc(-c2csc(Nc3ccccn3)n2)cc1,.,.,53.5,.,.,40.6
O=C(/C=C/c1c[nH]c2ccccc12)c1cccc2ccccc12,.,.,54,.,.,62
CCn1cc(C(=O)NN)c(=O)c2cc(F)c(N3CCCCC3)cc21,.,.,51,.,.,.
O=C(CCc1nc(-c2ccc(Cl)cc2)no1)NCc1ccccc1CN1CCOCC1,.,.,.,/,.,/
COc1ccccc1OCCNC(=O)Cc1ccc(Cl)c(Cl)c1,.,.,.,.,.,/
CCN(Cc1nc2ccccc2c(=O)[nH]1)C(=O)c1cccc(S(=O)(=O)N2CCc3ccccc32)c1,.,.,.,/,.,/
CN(C)S(=O)(=O)Oc1ccc(C(=O)Nc2cccc(C(F)(F)F)c2)cc1,.,.,.,.,.,/
Cc1ccc(S(=O)(=O)N2CCC(C(=O)Nc3cc(C(F)(F)F)ccc3N3CCOCC3)CC2)cc1C,/,.,.,.,.,/
O=[N+]([O-])c1ccccc1/C=N/n1c(C2CCCCC2)n[nH]c1=S,.,.,59,.,.,48
O=C(NC(=S)Nc1ccccc1N1CCOCC1)c1ccc(Br)cc1,.,.,55,.,.,54
NC(=O)CSc1nnc(-c2ccccc2Br)n1-c1cccc(C(F)(F)F)c1,.,.,.,.,.,/
SMILES,PfHsp90 yeast 2,tim10-1 inh,tim23-1 inh,SKKanGAS inh,TIM10 inh,tim23-1 confirm
Cc1ccc(S(=O)(=O)NCc2csc(-c3cccs3)n2)cc1,.,.,59,.,.,43
O=C(O)c1ccccc1-c1cc2ccccc2[nH]1,.,.,.,.,.,/
Cc1ccc2cccc(NC(=S)NC(=O)c3c(Br)cnn3C)c2n1,.,.,.,.,.,/
CN(C(=S)NC(=O)C1CC1)c1ccc(O)cc1,.,.,.,/,.,/
Cc1ccc(CN2C(=O)C(=O)c3cc(C)ccc32)cc1,.,.,79,/,.,84
Clc1ccccc1CSc1nnc(-c2ccccn2)n1Cc1ccco1,.,.,52,.,.,54
O=C1CC(N2CCC(c3nc4ccccc4o3)CC2)C(=O)N1c1ccc(F)cc1 (stereo unspecified),.,.,.,.,.,/
Nc1nc2ccccc2n1/N=C/c1ccc(-c2ccccc2)o1,.,.,54.5,?,.,.
COc1ccc(-c2cccc(NC(=O)c3cccs3)c2)nn1,/,.,62,.,.,56
O=C1/C(=C/c2ccccc2Cl)SC(=S)N1CCCC(=O)N(CCO)c1ccccc1,.,.,56,.,.,48
N=c1n(CCO)c2ccccc2n1CCOc1ccccc1,.,.,65,.,.,.
CC(C)(C)c1ccc(-c2nc(C=O)c3ccccn23)cc1,/,.,52,.,.,50
Cc1ccc(SCC(=O)N2CCN(S(=O)(=O)c3cccs3)CC2)cc1,.,.,.,/,.,/
Clc1ccc(OCCn2cnc3ccccc32)c(Cl)c1,.,.,54.1,.,.,.
Cc1[nH]c2c(Br)cccc2c1[C@H]1[C@@H](CC#N)C1(C)C,.,.,51.0,.,.,46.1
CCN(Cc1ccc2c(c1)OCCO2)C(=O)CSc1nc(C)nc2sc(C)c(C)c12,.,.,.,/,.,/
COc1ccc(Cl)cc1C(=O)O/N=C(\N)c1ccccn1,.,.,.,.,.,/
C[C@H]1C(c2ccc(F)cc2)=NN(c2ccccc2)[C@@H]1CO,.,.,51.5,/,.,.
CCCNC(=O)Nc1ccc(F)c(Cl)c1,.,.,.,.,.,/
CC1(C)Cc2c(cnn2-c2ccccc2)C(NC(=O)CCCn2cncn2)C1 (stereo unspecified),.,.,.,.,.,/
COc1cc(/C=C2\N=C(c3c(-c4ccccc4)noc3C)OC2=O)ccc1OC(C)=O,.,.,.,.,.,/
CCNc1nc(NC(C)C)nc(ON=C(C)C)n1,/,.,.,.,.,/
O=C(N/N=C/C(Cl)=C/c1ccccc1)c1ccccc1F,.,.,51,.,.,.
CCNc1nc(N)c(C(=O)C23CC4CC(CC(C4)C2)C3)s1,.,.,61,.,.,54
O=c1c2ccccc2oc2c1ccc1ccccc12,.,.,55,/,.,.
COc1ccccc1Nc1nc2ccc(C)cc2n2cnnc12,.,.,51,.,.,.
C[C@H](CO)N1C[C@H](C)[C@@H](CN(C)S(=O)(=O)c2ccccc2)Oc2c(NC(=O)Nc3ccc4c(c3)OCO4)cccc2C1=O,.,.,.,/,.,/
Oc1ccc(N=Nc2ccccc2)cc1,.,.,55,.,.,47
O=C(CNc1cccc2ccccc12)N/N=C/c1ccc(OC(=O)/C=C/c2ccco2)cc1,.,/,/,.,/,/
COc1cccc(CC2(CO)CCCN(Cc3ccc(OC)c(C)c3OC)C2)c1 (stereo unspecified),.,.,.,.,.,/

# Screening data (PubChem)
